Screens as filed in PubChem.
M1 antag – human CHRM1 antagonism | CHO-K1 hM1, Fluo-8 calcium fluorescence, ACh EC80 antagonist | inhibition, % at 3 µM | hit rate 1.3% among 360,000;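 active = percent inhibition above its own plate's cutoff, namely the mean of that plate's compound wells plus 3 SD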;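 note: peak over basal fluorescence ratio during 140 s after agonist addition; 0% = ACh EC80 plus DMSO and 100% = DMSO alone without agonist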
Target sequence (P11229 whole entry, looked up): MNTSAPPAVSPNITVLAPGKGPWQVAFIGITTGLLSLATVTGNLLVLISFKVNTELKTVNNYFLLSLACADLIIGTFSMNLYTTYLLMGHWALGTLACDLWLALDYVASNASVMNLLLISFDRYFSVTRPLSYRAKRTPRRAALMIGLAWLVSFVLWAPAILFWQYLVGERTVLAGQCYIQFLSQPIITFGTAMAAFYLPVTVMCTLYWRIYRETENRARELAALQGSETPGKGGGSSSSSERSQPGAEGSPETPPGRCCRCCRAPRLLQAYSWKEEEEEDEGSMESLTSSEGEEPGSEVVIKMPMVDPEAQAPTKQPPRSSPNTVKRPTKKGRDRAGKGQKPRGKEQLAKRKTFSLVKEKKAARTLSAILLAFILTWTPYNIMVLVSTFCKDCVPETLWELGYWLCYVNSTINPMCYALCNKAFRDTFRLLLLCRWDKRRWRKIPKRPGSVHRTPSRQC
M1 PAM parental – nonselective activator or artifact in parental CHO-K1 calcium assay | ATP EC20, Fluo-8 calcium fluorescence; 0% at ATP EC20, 100% at ATP max | activation, % at 3 µM | hit rate 0.02% among 360,000;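 active = activation above the run cutoff, the mean activation of all test compounds plus 3 SD, cut at about 40% in these data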;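 note: peak over basal fluorescence ratio in a 140 s read after ATP addition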
CHO-K1 Ca ag – M1 agonist counterscreen hit in parental CHO-K1 cells; hit rate 0.48% among 360,000; AID 602248; Fluo-8 calcium fluorescence; scaled to maximal ATP response, vehicle zero; activation, % at 3 µM; in the data active = activation above about 15%;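 note: untransfected CHO-K1 host cells lacking M1 receptor as counterscreen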
M1 ag – activates human CHRM1 receptor; CHO-K1 hM1, Fluo-8 calcium fluorescence, agonist mode; 0% DMSO, 100% acetylcholine EC100; activation, % at 3 µM; AID 588814; hit rate 0.33% among 360,000; P11229;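 active = activation above the run's mean compound activation plus 3 SD, cut at about 16% in these data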;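 note: peak over basal fluorescence ratio within a 140 s kinetic read after compound addition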
CHO-K1 Ca antag – counter-screen for M1 antagonists: effect in parental CHO-K1 cells | ATP-induced calcium, Fluo-8 fluorescence | inhibition, % at 3 µM | hit rate 0.6% among 360,000;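 active = inhibition above a per-plate cutoff, the plate's mean sample inhibition plus 3 SD, cut at about 24% in these data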;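 note: 0% = DMSO plus EC80 ATP and 100% = DMSO alone without ATP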
M1 PAM – positive allosteric modulators of human M1 muscarinic receptor | P11229 | CHO-K1 hM1, Fluo-8 calcium fluorescence, ACh EC20; 0% = ACh EC20, 100% = maximal ACh | activation, % at 3 µM | hit rate 0.088% among 360,000; in the data active = activation above about 19%, passing the limit was not always enough
* hit, by the source's call; ! = not active in a repeat. A selection: hits, their analogues and other compounds. The true share with any hit is near 2.4%.

SMILES	M1 antag	M1 PAM parental	CHO-K1 Ca ag	M1 ag	CHO-K1 Ca antag	M1 PAM
O=[N+]([O-])c1ccc(-[n+]2c(-c3ccccc3)cc(-c3ccccc3)cc2-c2ccccc2)cc1	36*	12	0	-11	-5	-20
O=C1NC(=O)N(c2cccc(Cl)c2)C(=O)/C1=C\c1ccc(Sc2nc3ccccc3[nH]2)o1	9	-2	27*	24*	12	-13
O=[N+]([O-])c1cccc(CN2CCN(Cc3ccc(Br)cc3)CC2)c1	27*	-4	6	-12	8	-29
CC(C)C(O)(C(=O)OCC1=CCN2CCC(O)C12)C(C)O (configuration not stated)	-1	-4	0	-9	-9	4
CC(=O)[C@@]1(O)CCC2C3CC=C4C[C@@H](O)CC[C@]4(C)C3CC[C@@]21C (some centres not stated)	-6	6	1	3	-4	2
O=C(Oc1ccc([N+](=O)[O-])cc1)N1CCC(N2CCCCC2)CC1	85*	13	1	-13	-8	-41
Cc1cc(Br)c(NC(=O)CN2CC=C(c3ccccc3)CC2)c(Br)c1	3	27	3	-15	-10	-26
Cc1ccsc1C(=O)C1CCCN(Cc2cc(C(C)C)n[nH]2)C1 (configuration not stated)	1	24	8	-14	-9	-3
CC[N+]12CCC(CC1)C(=C(c1ccccc1)c1ccccc1)C2	98*	-8	0	-8	12	-25
CC1(C(O)(C#CCN2CCCCC2)c2ccccc2)CCCC1 (configuration not stated)	100*	10	1	-8	-8	-21
C[N+](C)(C)CC1CCCC(C[N+](C)(C)C)C1=O (configuration not stated)	1	19	1	-1	-13	-2
CN1c2ccc([N+](=O)[O-])cc2CC2(C(=O)NC(=O)NC2=O)C1c1ccccc1 (configuration not stated)	-14	3	0	-4	1	7
ClC1C(Cl)C(Cl)C(Cl)C(Cl)C1Cl (configuration not stated)	-15	16	0	47*!	0	-21
CCOC(=O)CNC(=O)N1Cc2cc(-c3ccc(OC)cc3)ccc2-n2nncc2C1	-53	6	1	-5	7	23
O=C(C[N+]12CCC(CC1)C(OC(=O)c1ccccc1)C2)c1ccc([N+](=O)[O-])cc1 (configuration not stated)	12	21	1	4	-8	-6
CN1CC(C(=O)c2cccs2)C(c2ccc(Cl)cc2)C1 (configuration not stated)	-1	13	21*	-7	7	-5
N#CC1c2ccccc2-n2nncc2CN1S(=O)(=O)c1cc(Cl)cc(Cl)c1 (configuration not stated)	-12	0	1	-4	-7	7
O=C1CCCN1CC#CCN1CCCC1	87*	13	0	102*	5	-15
O=C1c2ccccc2-n2nnc(-c3ccccc3)c2C2c3ccccc3CCN12 (configuration not stated)	18	7	1	6	19	-14
C[N+](C)(C)CC#CCOC(=O)Nc1cccc(Cl)c1	88*	1	0	91*	0	-22
O=C1NC(=O)C(C2CCCCCC2)C(=O)N1	-30	-16	0	3	-12	26*
Cc1[nH]c2ccccc2c1CCN	18	-8	0	-1	29*	-4
O=C(NC1CCCCC1)N1Cc2cc(N3CCOCC3)ccc2-n2nncc2C1	-7	-3	0	-3	22	6
COC(=O)C1=C(c2ccc(F)cc2OCc2ccccc2)C[C@@H]2CC[C@H]1N2C(=O)N1CCC(C)CC1	78*	3	-1	-14	5	-39
CCOC(C(=O)OCCC[N+](C)(CC)CC)(c1ccccc1)c1ccccc1	98*	7	1	-15	-10	-35
SMILES	M1 antag	M1 PAM parental	CHO-K1 Ca ag	M1 ag	CHO-K1 Ca antag	M1 PAM
CN1CCN(c2c[nH]c(=O)[nH]c2=O)CC1	1	22	4	-4	-8	0
Cc1cc(Cl)ccc1C(=O)C1CCCN(C2CCSCC2)C1 (configuration not stated)	84*	11	0	-13	-15	-33
NC(Cc1ccc(Cl)cc1)c1csc(Nc2ncccn2)n1 (configuration not stated)	-15	23	5	8	-26	8
O=C(CF)N(O)c1ccc(C=Cc2ccccc2)cc1	-4	-6	0	0	-1	1
CC(C)OCCCNC(=O)c1c(N)n(Cc2cccs2)c2nc3ccccc3nc12	-2	-5	0	-1	25*	4
Clc1ccc(C[n+]2c(-c3ccccc3)cc(-c3ccccc3)cc2-c2ccccc2)cc1	36*	-1	5	-6	8	-14
CCOP(=O)(OCC)C(O)c1ccc(OC)cc1 (configuration not stated)	-6	9	1	-3	-3	5
S=P(Nn1cnnc1)(c1ccc(Br)cc1)c1ccc(Br)cc1	-2	20	1	1	-8	11
c1ccc(-c2ccc(CN3Cc4ccccc4-n4nncc4C3)cc2)cc1	36*	4	8	-2	2	-19
COc1cccc(C(=O)C2CCCN(Cc3ccc(F)cc3)C2)c1 (configuration not stated)	21	5	0	-10	-9	-21
CCOc1cc2c(cc1OCC)-n1cccc1C(c1ccc(OC)cc1)NC2 (configuration not stated)	-7	14	18*	-5	3	4
CCC(=NCc1cc(OC)cc(OC)c1)c1c(O)n(C)c(=O)n(C)c1=O	15	1	3	1	-6	-13
CCCCn1c(=O)c(C=Nc2cccnc2Cl)c(O)n(CCCCl)c1=O	-1	-11	0	-4	-5	-1
O=C(c1cccc(C(F)(F)F)c1)C1CCCN(Cc2ccccc2O)C1 (configuration not stated)	23	7	1	-6	-11	-7
COC(=O)C1=C(c2ccc(F)cc2OCc2ccccc2)C[C@@H]2CC[C@H]1N2C(=O)NCc1ccccc1C(F)(F)F	32*	-9	0	-9	-7	-24
NS(=O)(=O)c1nc[nH]c1[N+](=O)[O-]	-10	11	1	-2	-13	12
COC(=O)C1=C(c2ccc(C(C)=O)cc2)C[C@@H]2CC[C@H]1N2C(=O)NCc1ccc(C(F)(F)F)cc1	13	9	24*	24*	-5	-4
Oc1ccccc1-[n+]1c(-c2ccccc2)cc(-c2ccccc2)cc1-c1ccccc1	30	6	0	-8	-7	-22
CCOC(=O)C1(CCOc2ccccc2)CCN(C2Cc3ccccc3C2)CC1	46*	11	3	-5	-9	-22
O=[N+]([O-])c1cccnc1N1CCCNCC1	48*	5	2	-1	-14	-28
CCOP(=S)(OCC)Oc1cc(C)oc(=O)c1Cl	5	15	1	-2	-15	8
